Data reported in PubChem BioAssay (NCATS).
Inconclusive results are not listed. Activity calls are given as the source filed them. Unless noted, the rule behind the calls is not given here.

Assays:
[1] = qHTS profiling of the MIPE4 collection as inhibitors of Plasmodium falciparum (3D7) proliferation (AID 743344);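 note: scaled between DMSO vehicle wells and 0.29 µM artemisinin as full inhibition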; conditions: P. falciparum 3D7 in erythrocytes, SYBR Green DNA fluorescence, 72 h; at 28.5 µM unless noted
How it was run: (§1)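 Parasite DNA was quantified by SYBR Green I fluorescence (ex 485, em 535 nm) after overnight lysis in saponin/Triton buffer at room temperature. Cultures at 0.3% parasitemia and 2.5% hematocrit were first exposed to compound for 72 h at 37 C; signals were normalised to artemisinin (0.29 uM) and vehicle wells.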

[2] = qHTS profiling of the MIPE4 collection as inhibitors of Plasmodium falciparum (DD2) proliferation (AID 743345); conditions: P. falciparum Dd2 in erythrocytes, SYBR Green DNA, 72 h; at 28.5 µM unless noted
How it was run: as §1

[3] = qHTS profiling of the MIPE4 collection as inhibitors of Plasmodium falciparum (DD2) proliferation (Rep 2) (AID 743346); conditions: P. falciparum Dd2 in erythrocytes, SYBR Green DNA, 72 h; at 28.5 µM unless noted
How it was run: as §1

[4] = qHTS profiling of the MIPE4 collection as inhibitors of Plasmodium falciparum (HB3) proliferation (AID 743347);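 note: plate controls were DMSO vehicle wells for no effect and artemisinin wells for full effect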; conditions: P. falciparum HB3 in erythrocytes, SYBR Green DNA, 72 h; at 28.5 µM unless noted
How it was run: as §1

[5] = High-throughput drug toxicity screening in the BPDCN cell line Gen2.2 (AID 1224824); conditions: Gen2.2 BPDCN cells; at 45.8 µM (top of the series) unless noted;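 note: cells exposed to compounds for 48 h before reading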
How it was run: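 CellTiter-Glo luminescence after 48 h compound exposure of Gen2.2 cells; percent activity set with DMSO as 100% and bortezomib (9.2 uM final) as 0%. Cells seeded at 500 per well, RPMI + 10% FBS, 37 °C.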

[6] = qHTS assay for measurement of the activity of small molecule inhibitors on Zika virus induced Caspase-3 activity in human iPSC derived neural progenitor cells (hNPCs) (AID 1224857; active = well fitted curve in the direction sought with a large enough effect; an effect the other way counts as inactive or inconclusive; note: nearly all actives have a fitted effect of over 65% in size; note: potency is the fitted concentration of half-maximal effect)
How it was run: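 Quantitative HTS format: human iPSC neural progenitors, 1 h compound pretreatment, ZIKV 2 FFU/cell for 6 h at 37 C. Percent inhibition derived from luminescent caspase-3/7 signal between uninfected and infected controls.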

[7] = qHTS profiling for inhibitors of Plasmodium falciparum (3D7) proliferation (AID 743322);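 note: infected erythrocytes exposed to compound for 72 h before lysis; 100% = DMSO vehicle wells and 0% = 0.29 µM artemisinin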; conditions: P. falciparum 3D7 proliferation; at 28.7 µM (top of the series)
How it was run: as §1

[8] = qHTS profiling for inhibitors of Plasmodium falciparum (DD2) proliferation (AID 743323); conditions: lower = more inhibition; at 28.7 µM (top of the series)
How it was run: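 1536-well qHTS; infected RBCs 0.3% parasitemia/2.5% Hct final; cpd 72 h 37 C 5% CO2; lysis buffer + SYBR Green I, o/n RT dark; FI 485/535; norm. to 0.29 uM artemisinin and DMSO, plate-stack corrected.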

[9] = qHTS profiling for inhibitors of Plasmodium falciparum (HB3) proliferation (AID 743324; active = well fitted curve in the direction sought with a large enough effect; an effect the other way counts as inactive or inconclusive;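 note: 100% = DMSO vehicle wells and 0% = artemisinin-treated control wells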); conditions: Plasmodium falciparum HB3 blood-stage proliferation; at 28.7 µM (top of the series)
How it was run: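 SYBR Green fluorescence (485 ex/535 em) of lysed cultures, incubated overnight at room temperature in the dark, quantifies parasite DNA. Infected erythrocytes at 0.3% parasitemia and 2.5% hematocrit were exposed 72 h; values normalized to DMSO and 0.29 uM artemisinin controls.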

[10] = High-throughput drug toxicity screening in the BPDCN cell line Cal-1 (AID 1224825); conditions: Cal-1 BPDCN cell viability, qHTS; at 45.8 µM (top of the series) unless noted
How it was run: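 CellTiter-Glo luminescence after 48 h compound exposure; percent activity scaled with DMSO as 100% and bortezomib (9.2 uM final) as 0%. Cal-1 cells seeded at 500/well in RPMI, 10% FBS, no phenol red.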

Compound	parasite growth, % of DMSO control [1] [%]	parasite growth remaining, % of DMSO control (lower = more inhibition) [2] [%]	parasite growth, % of control (lower = inhibition) [3] [%]	growth, % of control [4] [%]	cell viability, % of control (lower = more cytotoxic) [5] [%]	Potency [6]	remaining parasite growth % (stronger effect = lower value) [7] [%]	activity, percent of control [8] [%]	remaining proliferation (% of control), lower = more inhibition [9] [%]	viability (% of control) [10] [%]
CC(=O)OC1C(C)OC(Oc2c(-c3ccc(O)cc3)oc3cc(O)cc(O)c3c2=O)C(O)C1OC(C)=O (centres undefined)	11.3	72.5	32.5	4.99	5.65	inactive				
CON=C(C(=O)N[C@@H]1C(=O)N2C(C(=O)OCOC(=O)C(C)(C)C)=C(C=Cc3scnc3C)CS[C@H]12)c1csc(N)n1	60.4	96		84.9	90.5	inactive				
COc1ccc2cc(-c3nc(-c4ccc(S(C)=O)cc4)[nH]c3-c3ccncc3)ccc2c1 (centres undefined)	6.21	9.3	10.6	3.67	470	inactive				
CCn1c(C(=O)N(C2CC2)C2CC2)cc2c3c(ncn3C)c(Nc3cc(C)n(C)n3)nc21	9.81	12.4	23.5	11.5	144	inactive				
CN1CCN(CCOc2cc(OC3CCOCC3)c3c(Nc4c(Cl)ccc5c4OCO5)ncnc3c2)CC1	5.31	8.1	7.87	6.19	54.1	inactive	0.208	1.7	-0.659	
C[C@]12CC[C@@H]3c4ccc(O)cc4CC[C@H]3[C@H]1C[C@@H](O)[C@H]2O	87	91.2	76.7	63.5	77.1	inactive				
O=c1c(-c2ccc(O)cc2)coc2cc(O)ccc12	100	102	89.3	89.3	119	11.2 µM (active)				
COc1ccc(Cc2ccc(NC(N)=O)cc2)cc1-c1cccc(Cl)c1	61.7	89.9	38.4	69.6	234	inactive				
O=C(NCc1ccccc1)c1csc(Nc2ccncn2)n1		79.6			1.93					2.12
Cc1c[nH]c(C=C2C(=O)Nc3ccccc32)c1CCC(=O)O	24.1	38.5	29.1	37.7	45	inactive				
